In PubChem BioAssay (NCI):
The panel holds about 79,000 compounds, 15% with a hit somewhere; the sample as a whole holds those more often. Active and inactive are the calls of the source. Rule as the data show it: active = growth inhibition above about 70%; inactive = the rest.

Assays:
[1] = NCI Yeast Anticancer Drug Screen. Data for the rad52 strain (AID 147);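 also: 0% = growth of vehicle-treated control cultures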; settings: S. cerevisiae rad52 mutant growth inhibition, hits give high values
In short: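 The repair-mutant yeast strain was incubated with compounds, then growth was read and inhibition derived relative to vehicle.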

[2] = NCI Yeast Anticancer Drug Screen. Data for the wt1 strain (AID 149);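 also: 0% = growth of vehicle-treated wt1 cultures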; settings: S. cerevisiae wt1 strain (SPY 50644) growth inhibition, hits give high values
In short: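 Measured: growth of wt1 yeast under compound versus vehicle treatment, reported as inhibition.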

[3] = NCI Yeast Anticancer Drug Screen. Data for the rad50EPP+ strain (AID 151);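 also: 0% = growth of vehicle-treated control cultures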; settings: S. cerevisiae rad50 mutant strain, hits give high values
In short: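 Vehicle-normalised growth inhibition; rad50EPP+ yeast strain, altered in DNA damage repair, compound-treated.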

[4] = NCI Yeast Anticancer Drug Screen. Data for the mgt1 strain (AID 153); settings: S. cerevisiae mgt1 mutant growth inhibition, hits give high values
In short: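 Vehicle-normalized growth inhibition is determined in mgt1 yeast, a strain selected for a defined alteration in DNA repair or cell cycle control.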

[5] = NCI Yeast Anticancer Drug Screen. Data for the rad50 strain (AID 155);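 also: 0% = growth of vehicle-only cultures of the same strain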; settings: S. cerevisiae rad50 strain growth inhibition, hits give high values
In short: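 Growth of the mutant yeast was measured after compound exposure and referenced to vehicle-treated cultures.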

[6] = NCI Yeast Anticancer Drug Screen. Data for the mec2-1 strain (AID 157); settings: S. cerevisiae mec2-1 strain, hits give high values
In short: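 Mutant yeast (mec2-1) grown with compound; growth inhibition relative to vehicle control reported.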

[7] = NCI Yeast Anticancer Drug Screen. Data for the rad14 strain (AID 159);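 also: 0% = growth of vehicle-treated control cultures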; settings: S. cerevisiae rad14 strain growth inhibition, hits give high values
In short: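 Here, inhibition of yeast growth was measured after compound exposure, using a strain with a genetic defect in DNA damage repair and vehicle-treated cultures as the reference.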

[8] = NCI Yeast Anticancer Drug Screen. Data for the sgs1 mgt1 strain (AID 161);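 also: 0% = growth of cultures given vehicle only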; settings: S. cerevisiae sgs1 mgt1 strain, hits give high values
In short: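 Percent growth inhibition was derived by comparing compound-exposed mutant yeast with vehicle-exposed cultures. The strain carries alterations in DNA damage repair.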

[9] = NCI Yeast Anticancer Drug Screen. Data for the CLN2oe strain (AID 163);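 also: 0% = growth of vehicle-only control cultures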; settings: S. cerevisiae CLN2oe strain, hits give high values
In short: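 Compounds are applied to yeast harbouring a defined cell-cycle control change; reduced growth compared with vehicle-treated controls gives the value.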

[10] = NCI Yeast Anticancer Drug Screen. Data for the bub3 strain (AID 167); settings: S. cerevisiae bub3 mutant strain, hits give high values
In short: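 Whole-cell yeast assay. The mutant strain was incubated with compounds, and growth inhibition was determined by comparison with vehicle-treated cells.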

[11] = NCI Yeast Anticancer Drug Screen. Data for the wt2 strain (AID 169);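 also: 0% = growth of vehicle-treated yeast cultures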; settings: S. cerevisiae wt2 strain growth inhibition, hits give high values
In short: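 Against vehicle-treated controls, the growth of yeast exposed to each compound was compared, and the inhibition was recorded.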

[12] = NCI Yeast Anticancer Drug Screen. Data for the mlh1 strain (AID 171);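 also: 0% = growth of vehicle-treated control cultures of the same strain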; settings: S. cerevisiae mlh1 strain growth inhibition, hits give high values
In short: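 Measured: yeast growth. Reference: vehicle-treated controls. Organism: strain with a defined alteration affecting DNA damage repair or cell cycle control, treated with compound.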

[13] = NCI Yeast Anticancer Drug Screen. Data for the sgs1 strain (AID 173);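 also: 0% = growth of vehicle-only control cultures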; settings: S. cerevisiae sgs1 mutant, hits give high values
In short: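 Each compound was added to cultures of the altered yeast strain. Growth was recorded, and inhibition was derived by comparison with vehicle controls.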

[14] = NCI Yeast Anticancer Drug Screen. Data for the mlh1 rad18 strain (AID 175); settings: S. cerevisiae mlh1 rad18 strain growth inhibition, hits give high values
In short: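 Genetically defined yeast (DNA repair-deficient) exposed to compounds; growth inhibition determined relative to vehicle.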

[15] = NCI Yeast Anticancer Drug Screen. Data for the rad18 strain (AID 177); settings: S. cerevisiae rad18 mutant growth inhibition, hits give high values
In short: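 Vehicle-treated cultures served as the baseline for scoring compound-induced growth inhibition in DNA-repair-mutant yeast.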

[16] = at 5.0 µM (retest, dose inferred, filed as 0.5)
[17] = at 50.0 µM (retest, dose inferred, filed as 5.0)

Measured: growth inhibition

S=C1SCN(CCc2ccccc2)CN1CCc1ccccc1
inactive: [1]; at 1.2 µM 12% | [1]; at 3.7 µM 21% | [1]; at 11.0 µM 46% | [1]; at 33.0 µM 63% | [1]; at 100.0 µM 46% | [2]; at 1.2 µM 16% | [2]; at 3.7 µM -1% | [2]; at 11.0 µM 46% | [2]; at 33.0 µM 45% | [2]; at 100.0 µM 10% | [3]; at 1.2 µM 26% | [3]; at 3.7 µM 51% | [4]; at 1.2 µM 1% | [4]; at 3.7 µM 0% | [4]; at 11.0 µM 35% | [4]; at 33.0 µM 42% | [4]; at 100.0 µM 26% | [5]; at 1.2 µM -12% | [5]; at 3.7 µM 5% | [5]; [16] 7% | [5]; at 11.0 µM 50% | [5]; at 33.0 µM 64% | [5]; [17] 38% | [5]; at 50.0 µM 55% | [5]; at 100.0 µM 52% | [6]; at 1.2 µM -3% | [6]; at 3.7 µM 1% | [6]; [16] 24% | [6]; at 11.0 µM 52% | [6]; at 33.0 µM 54% | [6]; [17] 55% | [6]; at 100.0 µM 38% | [7]; at 1.2 µM -20% | [7]; at 3.7 µM -4% | [7]; at 11.0 µM 2% | [7]; at 33.0 µM 34% | [7]; at 100.0 µM 16% | [8]; [16] 9% | [8]; [17] 48% | [9]; at 1.2 µM 3% | [9]; at 3.7 µM 10% | [9]; at 11.0 µM 25% | [9]; at 33.0 µM 45% | [9]; at 100.0 µM 17% | [10]; at 1.2 µM -2% | [10]; at 3.7 µM 3% | [10]; [16] -4% | [10]; at 11.0 µM 23% | [10]; at 33.0 µM 53% | [10]; at 100.0 µM 42% | [11]; at 1.2 µM 6% | [11]; at 3.7 µM 3% | [11]; at 11.0 µM 53% | [11]; at 33.0 µM 63% | [11]; at 100.0 µM 47% | [12]; at 1.2 µM -3% | [12]; at 3.7 µM -10% | [12]; at 11.0 µM 20% | [12]; at 33.0 µM 40% | [12]; at 100.0 µM 19% | [13]; at 1.2 µM -5% | [13]; at 3.7 µM 16% | [13]; at 11.0 µM 31% | [13]; at 33.0 µM 59% | [13]; at 100.0 µM 48% | [14]; [16] -9% | [14]; at 50.0 µM 58% | [15]; at 1.2 µM 15% | [15]; at 3.7 µM 25% | [15]; at 11.0 µM 47% | [15]; at 33.0 µM 65% | [15]; at 100.0 µM 39%
active: [3]; at 11.0 µM 85% | [3]; at 33.0 µM 92% | [3]; at 100.0 µM 81% | [6]; at 50.0 µM 71.8% | [8]; at 50.0 µM 76.2% | [10]; [17] 72% | [10]; at 50.0 µM 79.1% | [14]; [17] 80%
